# Results: PubChem BioAssay (NCATS)
# Inconclusive results are not listed. Activity calls are given as the source filed them. Calls follow the shape of the dose curve; as a rule, active = well fitted inhibition curve with a large enough effect; inconclusive = small, poorly fitted or top-dose-only effect, or effect the other way; inactive = no such curve, though single readings can be large or run the other way.
# Test: High Content Imaging Cell-Based qHTS for Inhibitors of the mTORC1 Signaling Pathway in MEF Cells (AID 2667);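 also: Tsc2-/- p53-/- MEFs stably re-expressing wild-type Tsc2 exposed 24 h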
# Details: series mostly up to 38.3 µM; activity change, negative = inhibition: at the top concentration
# Text: NIH Molecular Libraries Probe Production Centers Network [MLPCN]
# NIH Chemical Genomics Center [NCGC]
# Assay Submitter (PI): Blenis, John; Hoffman, Greg; Harvard University
# NCGC Assay Overview: The mammalian target of rapamycin (mTOR) is an intracellular serine/threonine kinase Aberrant regulation of mTOR signaling plays a causative role in a number of human diseases, including cancer, benign tumors such as lymphangioleiomyomatosis (LAM) and Tuberous Sclerosis Complex (TSC), and metabolic diseases such as diabetes and obesity. This project aims to identify inhibitors of ribosomal protein S6 (rpS6) phosphorylation. The phosphorylation of rpS6 is a key event downstream of mTOR activation. The assay uses a phospho-specific antibody of phospho-rpS6 to detect inhibitors of mTOR activation. Mutations in the Tsc1 and Tsc2 genes are the underlying genetic lesions responsible for TSC, causing constitutive activation of the mTORC1 pathway and leading to profound effects on cell metabolism. Aberrant metabolism in cancer has recently received significant attention as a target to develop therapeutic agents in the treatment of cancer.1 As Tsc2-/- cells have lost the ability to respond to energy and growth factor deprivation, these cells are unable to properly down regulate cellular biosynthetic processes in response to metabolic stress, and are thus extremely sensitive to glucose deprivation-induced death.2 A central goal of this project is to explore the unique cell survival and metabolic properties of cells with Tsc1 or Tsc2 by screening for compounds that selectively target the Tsc2-/- MEFs by screening both Tsc2-/- and WT MEF cell lines. We hope to better understand these aspects of TSC physiology in order to exploit them for therapeutic benefit.
# NCGC IN Cell Assay Protocol:
# For quantitative high throughput analysis of mTORC1 signaling, we developed a cell-based assay for immuno-fluorescence based detection of rpS6 phosphorylation on the Acumen Explorer that will be used a platform for the primary small molecule screen. Mouse embryonic fibroblasts (MEFs) are cultured in 1536-well plates using DMEM + 10% FBS. Twenty-four hrs after plating, test compounds (solubilized in DMSO) are delivered and incubated with the cells for 24 hrs at 37 degree Celsius. Following the incubation, media with compound is aspirated and the cells are fixed in 4% paraformaldehyde (PFA) containing PBS + 0.2% TX-100. Next, PFA is aspirated, cells are washed two times with PBS plus 0.2% TX-100 and the cells are blocked for 1 hr at room temperature (blocking buffer: LiCOR Blocking Buffer plus 0.2% TX-100). This is followed by aspiration and staining with Alexa-488 conjugated-phospho-rpS6 Ser235/236 antibody for 2 hours at room temperature (Cell Signaling Technology # 4803, 1:50 dilution in blocking buffer). Cells are washed two times with PBS plus 0.2% TX-100, and stained with 10 uM propidium iodide (PI) for 20-25 minutes for cell number measurement (1:500 dilution of Hoescht staining is also added for IN Cell imaging). Active wells which are selected (based on Acumen results) are imaged on the IN Cell 1000 (GE Healthcare) using the D360/40X and HQ480/40X excitation filters for the Hoechst and Alexa-488 cytoplasmic stains, respectively. The fluorescence emission filters used were HQ460/40M and HQ535/50M for the Hoechst and Alexa-488 cytoplasmic stains, respectively. The normalized phospho-S6 staining is calculated as the ratio of […] for the single concentration rapamycin control ([…] nM) and DMSO columns. […] Inhibition of the pathway is defined based on the normalized phospho-S6 intensity in rapamycin treated cells. Each treatment is reported as the % positive cells in the well, where thresholds are defined by selecting wells with the highest and lowest signal and differentiating between the % non-active and % active populations. […]
row,SMILES,"activity change, negative = inhibition"
1,C[C@](Cc1ccc(O)c(O)c1)(NN)C(=O)O,-100% (inactive)
2,CNC(=O)c1cc2c(cn1)[nH]c1ccccc12,-100% (inactive)
3,O=C1C2C=CC=CC2=NC(=S)N1CCN1CCC(=C(c2ccc(F)cc2)c2ccc(F)cc2)CC1 (stereo not given),-100% (inactive)
4,CCCc1c(OCCCOc2ccc(OCC(=O)O)cc2)ccc(C(C)=O)c1O,-100% (inactive)
5,N[C@H](C(=O)O)[C@H]1C[C@@H]1C(=O)O,-100% (inactive)
6,Nc1nc2c(nc(Br)n2C2OC3COP(=O)(O)O[C@@H]3C2O)c(=O)[nH]1 (stereo not given in full),-100% (inactive)
7,CC[C@@H]1Cc2cc(O)ccc2C2=C1c1ccc(O)cc1C[C@H]2CC,-100% (inactive)
8,CNCCNS(=O)(=O)c1cccc2cnccc12,-100% (inactive)
9,Brc1c(Br)c(Br)c2[nH]cnc2c1Br,-100% (inactive)
10,CN1CCc2cc(Cl)c(O)cc2[C@@H](c2ccccc2)C1,-100% (inactive)
11,CCSC(=N)N,-100% (inactive)
12,O=c1[nH]c(=S)[nH]c(-c2ccccc2)c1Cc1c(O)ccc2ccccc12,-100% (inactive)
13,CNc1cc(NS(=O)(=O)c2ccc(N)cc2)nc(NC)n1,-100% (inactive)
14,O=C(O)c1ccccc1Nc1cccc(OCc2ccc3ccccc3n2)c1,-100% (inactive)
15,COc1cc2c(CCNC(C)=O)c[nH]c2cc1O,-100% (inactive)
16,CC(=O)[C@H]1CCC2C3CC=C4C[C@@H](OS(=O)(=O)O)CC[C@]4(C)C3CC[C@@]21C (stereo not given in full),-100% (inactive)
17,C#CC(N)CCC(=O)O (stereo not given),-100% (inactive)
18,NC(N)=NC(N)=Nc1cccc(Cl)c1,-100% (inactive)
19,NC/C=C\C(=O)O,-100% (inactive)
20,COC1(C2=NCCN2)COc2ccccc2O1 (stereo not given),-100% (inactive)

row,SMILES,"activity change, negative = inhibition"
1,NC(N)=NC(N)=Nc1ccccc1,-100% (inactive)
2,N=C(N)SCCc1cnc[nH]1,-100% (inactive)
3,c1ccc2c(c1)CCC[C@H]2Nc1nc2ccccc2[nH]1,-100% (inactive)
4,O=C1OC(=O)C2C3CCC(O3)C12 (stereo not given),-100% (inactive)
5,CCCCCCC(=O)OC1CC(C)(C)NC(C)(C)C1,-100% (inactive)
6,N[C@@H](Cc1ccc(F)cc1)C(=O)O,-100% (inactive)
7,CCCc1c(-c2ccc(O)cc2)nn(-c2ccc(O)cc2)c1-c1ccc(O)cc1,-100% (inactive)
8,O=C(c1ccc2c(c1)OCCO2)N1CCCCC1,-100% (inactive)
9,CC1C(=O)N(C)C(=O)c2nc[nH]c21 (stereo not given),-100% (inactive)
10,COc1ccc2c(c1)CCC1C2CC[C@@]2(C)C1CC[C@@H]2NCCCCCCN1C(=O)C=CC1=O (stereo not given in full),-100% (inactive)
11,COC(=O)C(C)(N)Cc1ccc(O)cc1 (stereo not given),-100% (inactive)
12,CCCC(=O)NCCc1c2n(c3ccc(OC)cc13)CCCc1ccccc1-2,-100% (inactive)
13,CCC(=O)N1CCN(C(=O)c2ccccc2)CC1,-100% (inactive)
14,CC(C)Cn1c(=O)n(C)c(=O)c2[nH]cnc21,-100% (inactive)
15,COC(=O)C1=C(C)NC(C)=C([N+](=O)[O-])C1c1ccccc1C(F)(F)F (stereo not given),-100% (inactive)
16,O=C(O)c1ccccc1Nc1ccccc1,-100% (inactive)
17,O=c1[nH]c(=O)c2nc3ccccc3nc2[nH]1,-100% (inactive)
18,N#Cc1cc([N+](=O)[O-])c2sc(C(N)=O)[n+]([O-])c2c1,-100% (inactive)
19,C=CC1(C)CC(=O)C2(O)C(C)(O1)C(OC(C)=O)C(O)C1C(C)(C)CCC(O)C12C (stereo not given),-100% (inactive)
20,O=c1cc(O)cc(/C=C/c2ccc(O)c(O)c2)o1,-100% (inactive)
